Bioassay records (PubChem BioAssay)
Rows were chosen to be rich in hits. Some 0.97% of all compounds tested hit in one or more screens of this group.
Epigenetic derep = Quantitative High-Throughput Screen for Regulators of Epigenetic Control; murine LDR cells, GFP reporter derepression, 30 h; Potency, µM (highest dose often 53.9 µM), without a hit: top-dose GFP activation, hits mostly activators; hit rate 0.2% among 280,000; also: potency is read from the fitted curve at half-maximal effect; % of control where 0% means no effect; nearly all actives have a fitted effect of over 60% in size
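Murine LDR cells bearing a silenced CMV-driven GFP reporter were exposed to compound for 30 h at 37 C. After PBS washes, GFP-positive cells (20-120 um objects) counted by laser-scanning microplate cytometry.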
pAkt inh = HTS Assay for Inhibitors of Akt Phophorylation: Primary Screen; activity change, % for hits at 50 µM; hit rate 0.32% among 360,000; Neuro2A IGF-stimulated pAkt S473 HTRF, 20 min; active compounds read low; in the data active = activity change below about -80%; inconclusive = mostly about -51% to -80%; also: % is scaled to controls: 0 for no effect and ±100 for the full control effect
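Neuro2A cells (4,500/well, DMEM with 0.5% FBS) were treated with compound at a single 50 µM final concentration, stimulated with 6 nM IGF for 20 min at 37 °C, and lysed. Phospho-Akt Ser473 was read by HTRF as 665/615 ratio ×10^4.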
uPA generation = qHTS for Inhibitors of Cell Surface uPA Generation; cell surface uPA generation assay, qHTS; Potency, µM (highest dose often 38.3 µM), inactives show top-dose activity change, negative = inhibition, usual class: inhibitors; hit rate 0.31% among 330,000; AID 540303, 2011; active = well fitted inhibition curve with a large enough effect; inconclusive = small, poorly fitted or top-dose-only effect; inactive = no such curve, though single readings can be large or run the other way; tested in mouse RAW 264.7 cells; also: potency is read from the fitted curve at half-maximal effect; % is scaled to controls: 0 for no effect and ±100 for the full control effect; nearly all actives have a fitted effect of over 55% in size
CCT modulator = High-Throughput Screening for Modulators of Cytosolic Chaperonin Activity | purified chaperonin ATPase assay, HTRF ADP detection, 30 min | activity change, % (no concentration beside the values), hits read low | hit rate 0.3% among 360,000; in the data active = activity change below about -30%; also: % is scaled to controls: 0 for no effect and ±100 for the full control effect
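Nucleotide hydrolysis assay: TRiC at 20–40 nM final (set by batch activity) with 10 uM ATP, 30 min at 37 °C, in presence of 76 uM compound. Detection by competitive ADP HTRF, 30 min ambient.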
MmCpn inh = Inhibitors of TCP-1 ring complex (TRiC) of Methanococcus maripaludis (MmCpn): qHTS; Chaperonin Mm-Cpn (Methanococcus maripaludis); purified Mm-Cpn ATPase, ADP Transcreener TR-FRET; Potency, µM (doses to about 76.9 µM), for inactives: at the highest dose activity, negative = inhibition, actives largely listed as inhibitors; hit rate 0.031% among 330,000; AID 504842, 2011; also: potency is read from the fitted curve at half-maximal effect; % is scaled to controls: 0 for no effect and ±100 for the full control effect; nearly all actives have a fitted effect of over 80% in size
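Inhibition of chaperonin ATP hydrolysis is measured as reduced ADP production, detected by competitive TR-FRET in which signal falls with ADP. Final enzyme 25 nM and ATP 10 uM, reacted 30 min at 37°C.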
MBNL1 CUG block = qHTS Assay for Inhibitors of MBNL1-poly(CUG) RNA binding | TR-FRET MBNL1-His/biotin-(CUG)12 binding, 665/545 ratio | Muscleblind-like protein 1 (Homo sapiens), Q9NR56 | Potency, µM (series often up to 57.5 µM), for the others: at the top dose activity change, negative = inhibition, most hits filed as inhibitors | hit rate 0.036% among 280,000; active = well fitted inhibition curve with a large enough effect in the signal ratio, with a control signal flat, not every such curve was filed as active; inconclusive = small, poorly fitted or top-dose-only effect, or effect the other way, or a change in a side signal; inactive = no such curve, though single readings can be large or run the other way; the % refers to the signal ratio; also: potency is read from the fitted curve at half-maximal effect; % is scaled to controls: 0 for no effect and ±100 for the full control effect
Target sequence (Q9NR56 whole entry, looked up): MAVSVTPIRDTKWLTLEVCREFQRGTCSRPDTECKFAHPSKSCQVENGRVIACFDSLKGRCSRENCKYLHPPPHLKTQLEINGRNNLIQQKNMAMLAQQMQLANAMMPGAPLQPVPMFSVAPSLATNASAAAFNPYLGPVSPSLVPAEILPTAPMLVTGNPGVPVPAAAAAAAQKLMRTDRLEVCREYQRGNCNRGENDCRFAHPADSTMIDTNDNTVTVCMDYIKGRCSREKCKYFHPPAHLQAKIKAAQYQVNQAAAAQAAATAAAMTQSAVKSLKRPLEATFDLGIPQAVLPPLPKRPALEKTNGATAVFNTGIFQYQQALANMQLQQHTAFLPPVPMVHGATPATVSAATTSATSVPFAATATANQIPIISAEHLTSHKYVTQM
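Inhibition of protein-RNA binding appears as loss of TR-FRET between terbium anti-His antibody on MBNL1-His and streptavidin-XL665 on biotin-(CUG)12. Activity is normalized to buffer-only and uninhibited-complex controls.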
An asterisk follows results filed as active; i = inactive; ? = inconclusive; nt = no result given; ! = not active in a repeat; [ ] = remark or other dose. Unless noted, calls follow the shape of the dose curve; as a rule, active = well fitted curve in the direction sought with a large enough effect; inconclusive = small, poorly fitted or top-dose-only effect, or another doubt; inactive = no such curve, though single readings can be large; an effect the other way counts as inactive or inconclusive.

SMILES	Epigenetic derep	pAkt inh	uPA generation	CCT modulator	MmCpn inh	MBNL1 CUG block
Cc1ccc(C)c(-n2c(-c3ccc(Br)cc3)csc2=NC(=O)c2ccccc2F)c1	1.1%	i	-4.6%	-1.1	?	?
COc1cc(C(=O)OCC(=O)Nc2sccc2C(N)=O)cc(OC)c1OC	8.4%	i	3.16µM*	-2.1	-8.3%	5.9%
Cc1ccc2c(C)c(C(=O)NCCN3CCCC(O)C3)oc2c1C (stereo not given)	nt	nt	2.4%	-37.9*	0.7%	2.6%
COC(=O)c1cc2c(C)c(C)c3ccccn3c-2c1C(=O)OC	?	i	-4.2%	3.9	-9.6%	40.3%
Cc1ccc(CSc2ccc3nnc(-c4cccnc4)n3n2)cc1	1.0%	i	-10.7%	2.4	-1.5%	14.9%
CC(=O)c1cccc(NC(=O)CSc2nnc3ccc(-c4ccc(Br)cc4)nn23)c1	1.4%	nt	nt	nt	nt	nt
O=C(COC(=O)/C=C/C(=O)N1CCN(c2ccccc2)CC1)NC(c1ccccc1)c1ccccc1	10.4%	i	6.31µM*	-2.8	1.5%	-13.5%
COc1ccc2nc(SCc3nc(N)nc(Nc4ccccc4)n3)[nH]c2c1	-1.3%	-101.5%*	13.5%	-2.4	1.5%	3.0%
CCC12CN3CC(CC)(CN(C1)C3c1ccc(OC(C)C)cc1)C2=O (stereo not given)	-1.1%	-111.9%*	2.7%	-1.9	0.1%	2.3%
CN(C)CCCN(Cc1ccccc1)C(=S)Nc1ccc(OC(F)F)cc1	-0.9%	i	5.2%	-53.9*	-0.9%	-18.8%
CN(Cc1ccccc1)C(=O)CCC1CCN(C(=O)CCC(F)(F)F)CC1	nt	i	0.3%	-5.4	2.1%	-6.5%
Oc1ccccc1-c1nc(N2CCCC2)c2ccccc2n1	-1.5%	-145.1%*	2.6%	0.3	-1.0%	6.0%
CCCc1ccc2oc(C(=O)NCCN3CCCC(O)C3)c(C)c2c1 (stereo not given)	nt	i	-7.3%	-2.6	1.5%	6.5%
CCn1c(C)cc(/C=C2/SC(=O)N(C(C)C(=O)OC)C2=O)c1C (stereo not given)	0.0%	i	-8.5%	0.6	-0.9%	9.2%
CCOC(=O)c1c(C)[nH]c(C(=O)CN2CCOCC2)c1C	0.0%	i	nt	-0.9	nt	-6.4%
CC(=O)c1cn(CC(=O)Nc2c(C)cccc2C)c2ccccc12	0.0%	i	-2.0%	-0.3	1.4%	-6.3%
CCOC(=O)c1cc(OC(=O)c2cccc([N+](=O)[O-])c2)n(-c2ccccc2)n1	0.0%	i	nt	-34.9*	-0.2%	?
Cc1ccccc1Nc1cccc2nonc12	6.1%	i	-0.7%	-4.8	-0.3%	nt
S=C(c1cn(CCOc2cccc3ccccc23)c2ccccc12)N1CCCC1	-1.0%	i	-2.2%	-1.0	50.1µM*	i
COc1ccccc1OCCn1nnc2ccccc21	nt	i	0.4%	-55.1*	1.4%	-5.1%
Cc1nc(Nc2ccccc2F)c2oc3ccccc3c2n1	nt	i	-15.6%	-49.2*	-0.7%	26.5%
COc1ccc(-n2ncc(N(C)n3cccc3)c(Cl)c2=O)cc1	-1.9%	-114.7%*	-6.9%	-0.2	-0.4%	23.1%
CCN(C(=O)COC(=O)/C(=C/c1ccccc1)n1nnnc1C)C1CCCCC1	nt	i	-12.5%	-87.5*	-0.8%	nt
CC(C)(C)NC(=O)CSc1nncn1NCc1c(Cl)cccc1Cl	0.8%	i	2.2%	-4.3	-0.5%	-2.6%
CCCCOC(=O)c1ccc(NC(=O)/C(C#N)=C/c2ccc(C)o2)cc1	10µM*	nt	nt	nt	nt	nt
SMILES	Epigenetic derep	pAkt inh	uPA generation	CCT modulator	MmCpn inh	MBNL1 CUG block
CC1(C)Cc2c(c(-c3ccco3)nc3sc4c(NCCN5CCOCC5)ncnc4c23)CO1	3.9%	i	-9.5%	-0.6	-1.1%	21.5%
CCOc1cc(CNc2ccc(N(C)C)cc2)cc(Br)c1OCC(=O)NC(C)(C)C	-2.9%	i	-4.3%	-3.6	25.1µM*	?
O=C(CN1C(=O)C2CCCCC2C1=O)Nc1cc([N+](=O)[O-])ccc1F (stereo not given)	nt	i	13.0%	-0.3	1.6%	nt
CN(CCC#N)c1ccc(/C=C(\C#N)c2ccccn2)cc1	0.0%	i	2.51µM*	-0.3	-0.1%	nt
CCN(CC)c1ccc(N2C(=O)/C(=C/c3cccs3)SC2=S)cc1	-1.0%	-102.8%*	1.6%	-1.0	-1.2%	-4.4%
COc1ccc(NC(=O)CSc2nnc(-c3ccccc3)n2Cc2ccco2)cc1OC	-1.2%	i	nt	-3.3	2.3%	-11.9%
CCOc1ccccc1CNC(=O)C1CCN(c2nc3ccccc3nc2C(F)(F)F)CC1	-2.6%	nt	nt	nt	nt	nt
CC(=O)NC(Cc1ccccc1)Cc1ccccc1	nt	i	-0.6%	-1.6	-1.7%	-7.8%
NC(=O)CCCn1c(C(=O)c2cc(Cl)c(N)c(Cl)c2)c2ccc([N+](=O)[O-])cc2[n+]1[O-]	nt	i	3.16µM*	-1.3	-0.6%	nt
CN1CCc2c(sc3nc(SCC(=O)N4CCOCC4)n(-c4ccc(Cl)cc4)c(=O)c23)C1	nt	i	0.3%	0.9	-9.0%	?
COc1ccc(-n2c(-c3ccc(Br)cc3)c[n+]3c2CCc2ccccc2-3)cc1	16.4%	i	5.01µM*	-0.8	1.6%	-9.3%
O=C(Nc1ccc(NC(=O)c2sc3ccccc3c2Cl)cc1Cl)c1ccco1	?	i	-1.6%	-33.5*	-0.4%	0.7%
O=C1c2ccccc2C(=O)C1c1nccc2ccccc12	9.1%	i	-10.7%	0.4	-0.4%	?
CCOc1ccccc1NC(=O)CCS(=O)(=O)c1ccc(Br)cc1	nt	i	0.0%	-2.0	0.7%	-5.7%
CCOc1ccc(-c2nnc(SCC(=O)NC(C)(C)C)nc2-c2ccc(OCC)c(OC)c2)cc1OC	nt	i	-10.1%	-0.3	-1.5%	?
CCc1c(C)c2c(C)nn(-c3ccccc3)c2[nH]c1=O	0.0%	i	-8.2%	-0.1	-2.7%	?
O=C(COC(=O)/C=C/c1cccc(F)c1)NCc1ccc2c(c1)OCO2	nt	i	nt	-0.3	nt	nt
CCN1/C(=C/c2ccc3cc(C)ccc3[n+]2CC)Sc2cc(C)ccc21	2.82µM*	i	1µM*	-1.5	-15.5%	nt
COC(=O)c1cccc(Nc2cc(C)nc(-c3ccccc3O)n2)c1	-3.5%	i	-2.3%	-14.2	?	?
CCNc1nc(C)c2cc(Br)c(=O)n(CC)c2n1	0.0%	-103.6%*	-13.1%	-2.6	-4.7%	-0.8%
COc1ccc([C@H]2C=C3CN(C(=O)OC(C)(C)C)S(=O)(=O)[C@H]3C[C@H]2OC(=O)c2cccs2)cc1	0.2%	i	-8.7%	-0.6	0.6%	-6.5%
Cc1nc(C/C(=N\N)c2ccc(O)cc2O)cs1	-1.5%	i	-0.4%	0.3	1.1%	2.2%
